Screening results deposited in PubChem by several laboratories.
The list is not random: actives were taken first. Their share in the collection is about 27%.
CYP2C19 act – human CYP2C19 activators, primary screen, biochemical, luminescence; Cytochrome P450 2C19 (Homo sapiens), P33261; recombinant CYP2C19, luciferin-H EGE luminescence; stronger effect = higher value; 0 = fully inhibited enzyme, 1 = untreated enzyme; activation factor at 5 µM; 96,000 tested, under 10 active;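 active = activation factor of at least 2 at 5 µM in the primary screen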
sEH activator – soluble epoxide hydrolase activators, primary screen, biochemical, human sEH. 91,000 tested, 0.04% active. activation, % at 2 µM. purified human sEH enzymatic activity, activator screen; in the data active = activation above about 37%
CYP2C9 act – human CYP2C9 activators, primary screen, biochemical, luminescence; Cytochrome P450 2C9 (Homo sapiens), P11712; 96,000 tested, 1.4% active; AID 1024, 2008; recombinant CYP2C9, luciferin-H conversion; stronger effect = higher value; factor 1 = untreated enzyme, 0 = blocked; activation factor at 5 µM;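 active = activation factor of 2 or more for CYP2C9 at a 5 µM dose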
Target sequence (P11712 whole entry, looked up): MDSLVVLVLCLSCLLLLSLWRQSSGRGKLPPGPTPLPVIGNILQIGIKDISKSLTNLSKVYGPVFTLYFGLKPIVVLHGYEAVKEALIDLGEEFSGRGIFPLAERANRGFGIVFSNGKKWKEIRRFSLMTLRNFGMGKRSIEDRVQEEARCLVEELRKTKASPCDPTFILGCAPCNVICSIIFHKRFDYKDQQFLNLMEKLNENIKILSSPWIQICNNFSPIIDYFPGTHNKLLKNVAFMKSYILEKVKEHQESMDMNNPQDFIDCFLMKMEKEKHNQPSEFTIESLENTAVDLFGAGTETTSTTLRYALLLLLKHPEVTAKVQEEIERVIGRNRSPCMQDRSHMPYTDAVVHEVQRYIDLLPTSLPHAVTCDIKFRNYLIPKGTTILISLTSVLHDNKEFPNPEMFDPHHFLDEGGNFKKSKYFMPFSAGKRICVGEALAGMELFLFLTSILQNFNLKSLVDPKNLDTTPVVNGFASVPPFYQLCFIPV
sEH inhibitor – soluble epoxide hydrolase inhibitors, primary screen, biochemical, human sEH. Bifunctional epoxide hydrolase 2 (Homo sapiens), P34913. recombinant human sEH enzymatic activity assay. inhibition, % at 2 µM. 91,000 tested, 0.34% active. AID 707, 2007; in the data active = inhibition above about 80%
CYP2C9 inhib – blockers of cytochrome P450 2C9 activity – biochemical, luminescence, ADME assay, primary screen; inhibition, % at 5 µM; AID 777, 2007; P11712; 96,000 tested, 20% active; CYP2C9 Supersomes, luciferin-H conversion;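 active = blocking of liver enzyme CYP2C9 beyond about 50% at 5 µM, limit read from the data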
CYP2C19 inhib – blockers of cytochrome P450 2C19 activity – biochemical, luminescence, ADME assay, primary screen. P33261. AID 778, 2007. 96,000 tested, 21% active. inhibition, % at 5 µM. CYP2C19 Supersomes, luciferin-H EGE luminescence, 30 min;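 active = CYP2C19 inhibition above a set limit at 5 µM in the primary screen, cut at about 50% in these data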
Hits are given with their value; 0 = inactive; - = not tested or not shown.

SMILES	CYP2C19 act	sEH activator	CYP2C9 act	sEH inhibitor	CYP2C9 inhib	CYP2C19 inhib
COc1ccc(C(=O)c2c[nH]c3ccccc23)cc1	0	0	0	0	0	0
CCOC(=O)c1ccccc1NC(=O)c1ccc(N(C)S(C)(=O)=O)cc1	0	0	0	0	0	0
Cc1c(C(=O)Nc2nnc(C(F)(F)F)s2)oc2ccccc12	0	-	0	-	62.9	0
CC(C)(C)c1csc(NC(=O)c2ccc3nccnc3c2)n1	0	0	0	0	0	0
CCc1nccn1S(=O)(=O)c1ccc(OC)c(OC)c1	0	0	0	0	0	76
Brc1ccc(-c2nc(-c3ccncc3)no2)o1	0	0	0	0	0	91.4
O=C(COC(=O)C12CC3CC(CC(O)(C3)C1)C2)N1CCN(S(=O)(=O)c2ccc(Cl)cc2)CC1	-	0	-	0	-	-
N#Cc1cn(CC(=O)NCCc2c[nH]c3ccccc23)c2ccccc12	0	-	0	-	66.3	50.2
Cc1ccc(NC(=O)NC(=O)N(c2ccccc2)S(C)(=O)=O)cc1	0	0	0	0	0	0
CCOc1cc(-c2nc(-c3ccccc3)c(-c3cc([N+](=O)[O-])ccc3C)[nH]2)ccc1O	0	0	0	0	56.7	0
N#CC1=C(N)OC2=C(C(=O)CCC2)C1Cc1ccccc1 (stereo unspecified)	-	0	-	0	-	-
O=C(NCc1ccco1)c1ccc2c(=O)n(Cc3ccco3)c(SCC(=O)N3CCCC3)nc2c1	0	0	0	0	63.7	0
C=CCNC(=O)C1CCN(S(=O)(=O)c2ccc(Br)cc2)CC1	0	0	0	0	0	51
CNc1nc(C)nc(-c2ccccc2O)n1	0	0	2.1	0	0	0
CCOC(=O)Cn1c(=O)oc2cc(S(=O)(=O)NCCc3ccc(OCC)c(OCC)c3)ccc21	0	0	0	0	56.5	0
Cc1cccc(C)c1NC(=O)c1c(-c2ccccc2)noc1C	0	-	0	-	0	0
Clc1ccc(CO/N=C/c2c(-c3ccccc3)nc3n2CCS3)c(Cl)c1	0	0	0	0	65	0
CCOC(=O)c1c(-c2ccc(C)o2)csc1NC(=O)CSc1nncs1	0	0	0	0	100.1	90.7
COc1ccc(OC)c(NC(=O)CSc2nnc(CNc3ccc(C)cc3C)o2)c1	0	0	0	0	0	81.3
CCCOc1ccc(Cc2nc(N)nc(N)n2)cc1	0	0	0	0	0	0
O=C1CC(N(C(=O)c2ccco2)c2cccc(Cl)c2)C(=O)N1c1cccc(Cl)c1 (stereo unspecified)	0	0	0	0	92.0	91.4
COc1ccc(C(=O)N(c2ccccc2)C2C=CS(=O)(=O)C2)cc1 (stereo unspecified)	0	0	0	0	0	0
O=C(NNC(=S)Nc1ccccc1)c1ccco1	0	0	0	0	0	0
O=S(=O)(c1ccc(S(=O)(=O)N2CCCC2)cc1)N1CCCCCC1	0	-	0	-	0	0
Fc1cccc(Cn2ccc(-c3ccc4c(c3)OCO4)n2)c1	0	-	0	-	86	95
SMILES	CYP2C19 act	sEH activator	CYP2C9 act	sEH inhibitor	CYP2C9 inhib	CYP2C19 inhib
Cc1ccc(OCC(=O)Nc2cccc3nsnc23)c(C)c1	0	0	0	0	0	73.6
CCCC(=O)NCCc1ccc(S(N)(=O)=O)cc1	0	0	0	0	0	0
Cc1cccc(-c2nnc(SCc3nc4ccccc4[nH]3)n2Cc2ccco2)c1	0	0	0	0	70	54
COC(=O)C1=C(C)N(CCC2=CCCCC2)C(=O)C1	0	0	0	0	0	98
CC(C)(C)n1nc2c(c1NC(=O)c1ccc(Br)cc1)CS(=O)C2 (stereo unspecified)	0	0	0	0	0	0
CCC(=O)OCC(=O)c1c(N)n(Cc2ccccc2)c(=O)n(C)c1=O	0	0	0	0	0	66
CC(C)OCCCNC(=O)C(=O)NCCCOC(C)C	0	0	0	0	0	0
O=C(O)c1ccc(NC(=S)NC(NC(=O)c2ccco2)C(Cl)(Cl)Cl)cc1 (stereo unspecified)	0	0	0	0	0	0
CCC(C)NC(=O)CN1C(=O)CC(C)(C)S(=O)(=O)c2ccccc21 (stereo unspecified)	0	-	0	-	0	0
COc1ccccc1NC(=O)CN1CCN(CC(=O)Nc2ccc3c(c2)OCCO3)CC1	0	0	0	0	0	94
CCCc1cc(Nc2cccc(OCC)c2)n2ncnc2n1	0	0	0	0	0	0
CCc1nc(NCc2ccc3c(c2)OCO3)c2oc3ccccc3c2n1	0	0	0	0	92	52
COC(=O)c1cccc(NC(=O)Cn2cnc3c2c(=O)n(C)c(=O)n3C)c1	0	-	0	-	60.6	0
O=C(NC1CCCCC1)C1Cc2ccccc2CN1S(=O)(=O)c1ccc(F)cc1 (stereo unspecified)	-	0	-	0	-	-
COc1ccccc1-c1cc(C(F)(F)F)n2ncc(S(=O)(=O)c3ccccc3)c2n1	0	0	0	0	97	0
COCCNS(=O)(=O)c1cc(OC)c(Cl)cc1Cl	0	0	0	0	0	68.3
Cc1onc(-c2ccccc2Cl)c1C(=O)NCc1ccco1	0	0	0	0	0	51
CCc1nccn1S(=O)(=O)c1ccc(C)c(C)c1	0	0	0	0	0	0
Cc1cc(=O)oc2cc(OC(C)C(=O)N3CCCc4ccccc43)ccc12 (stereo unspecified)	0	0	0	0	84	0
COc1ccc(OC(=O)CCCN2C(=O)c3ccccc3C2=O)cc1	0	0	0	0	0	52.9
Cc1cc(C)c(C)c(S(=O)(=O)NCC(=O)Nc2sc3c(c2C(N)=O)CCCC3)c1C	0	0	0	0	0	0
Cc1nnc(N(CCC#N)CCC#N)s1	0	0	0	0	0	0
Cc1ccc(C)c(S(=O)(=O)Nc2ccc(O)cc2)c1	0	0	0	0	0	72.3
COc1cccc(OC)c1OCCOc1ccccc1OC(C)C	0	0	0	0	0	82
CCSc1nnc2c(n1)OC=Nc1ccc(Br)cc1-2	0	0	0	0	0	0
CC(C)n1c(-c2ccco2)csc1=Nc1cccnc1	0	0	0	0	60	65
Cc1ccnc2nc(C(=O)N3CCN(S(=O)(=O)c4ccccc4)CC3)nn12	0	0	0	0	0	0
Cc1ccc(S(=O)(=O)N2CCCC2C(=O)Nn2cnnc2)cc1 (stereo unspecified)	0	0	0	0	0	0
